In PubChem BioAssay AID1476 (National Center for Advancing Translational Sciences (NCATS), 2009):
Out of some 200,000 compounds screened, about 4,500 (2.2%) were called active. Another 12% or so got no clear call; they are omitted. This is one part of a sample in which actives are shown more often than they occur. Unmarked numbers belong to inactive results. Calls come from the whole dose curve; as a rule, active = well fitted inhibition curve with a large enough effect; inconclusive = small, poorly fitted or top-dose-only effect, or effect the other way; inactive = flat fitted curve, though single readings scatter.

These molecules were tested against Cruzipain (Trypanosoma cruzi) (UniProt P25779) (assay: qHTS Assay for Promiscuous and Specific Inhibitors of Cruzain (without detergent)). Settings: purified cruzain, Z-FR-AMC fluorescence, no detergent.
Cruzipain (Trypanosoma cruzi), sequence (P25779 123-467 limits assumed): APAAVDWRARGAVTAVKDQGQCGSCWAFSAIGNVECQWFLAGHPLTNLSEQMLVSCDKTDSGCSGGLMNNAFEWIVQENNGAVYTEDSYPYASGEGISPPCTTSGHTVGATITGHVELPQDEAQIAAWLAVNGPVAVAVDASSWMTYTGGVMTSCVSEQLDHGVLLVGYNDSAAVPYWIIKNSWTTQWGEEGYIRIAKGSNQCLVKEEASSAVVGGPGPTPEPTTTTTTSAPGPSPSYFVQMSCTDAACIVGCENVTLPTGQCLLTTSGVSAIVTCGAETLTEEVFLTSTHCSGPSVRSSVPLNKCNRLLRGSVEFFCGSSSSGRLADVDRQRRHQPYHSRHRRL
Outline: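 Purified cruzain at 1.5 nM, pre-incubated 15 min with compound at room temperature in 100 mM sodium acetate pH 5.5, 5 mM DTT, 0.00005% Triton X-100. Reaction started with 2 uM Z-FR-AMC; AMC fluorescence increase over 60 s gives rate.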
Note: nearly all actives have a fitted effect of over 40% in size.
Potency is the fitted concentration of half-maximal effect.
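Throughout, for max response, negative = inhibition: plate controls were enzyme without inhibitor for no effect and buffer without enzyme for full effect.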

Compound | max response, negative = inhibition [%] | Potency
COc1ccccc1CC(=O)Nc1ccc([N+](=O)[O-])cc1OC | -6.07 | 
O=C(/C=C/c1ccccc1)Nc1nnc(SCC(=O)c2ccc3ccccc3c2)s1 |  | 6.31 µM (active)
COc1cc(C(=O)NCC(c2ccc(Cl)cc2)N2CCOCC2)cc(OC)c1OC (stereo not given) | 9.67 | 
Cc1ccc(-c2nc(-c3cccnc3)sc2CC(=O)Nc2ccc(C)c(Cl)c2)cc1 |  | 25.1 µM (active)
Cc1cccc(-n2c(SCC(N)=O)nc3c(oc4ccccc43)c2=O)c1 | -3.27 | 
O=C(COc1ccc2ccccc2c1)N1CCN(C(=O)c2cccs2)CC1 | 12.1 | 
O=C(O)c1ccc(Nc2nc(-c3ccccc3)c3cc(Br)ccc3n2)cc1 | 27.1 | 
C[C@@H]1C(c2ccc(F)cc2)=NN(c2ccc(Br)cc2)[C@H]1C(=O)N1CCOC1=O |  | 22.4 µM (active)
O=C1OCCN1C(=O)[C@H]1[C@H](c2ccc(Cl)cc2)C(c2cccc(Cl)c2)=NN1c1ccc(Br)cc1 |  | 8.91 µM (active)
Cc1cccc2c1-c1sc(C(=O)Nc3ccc(F)cc3F)cc1CO2 | -26.4 | 
COc1cc2c(cc1OC)C(COc1ccc(F)cc1)N(C(=O)c1ccccc1F)CC2 (stereo not given) | 28.1 | 
Cc1ccc(Cl)cc1N(C)C(=O)Cn1nc(Cc2cccnc2)c2ccccc2c1=O | 14.5 | 
COc1ccccc1CSc1nc2ccccc2[nH]1 | 4.13 | 
CCOc1ccc(NC(=O)c2c(NC(=O)Cc3ccccc3)sc3c2CCC(C)C3)cc1 (stereo not given) | 1.97 | 
CCOC(=O)C1CCN(c2nc3c(S(=O)(=O)c4ccc(CC)cc4)nnn3c3ccc(Cl)cc23)CC1 | -25.4 | 
CCc1ccc(Oc2coc3cc(OC(=O)c4cc5ccccc5oc4=O)ccc3c2=O)cc1 |  | 3.98 µM (active)
COc1ccc(C(=O)NNC(=S)NC(=O)c2ccccc2[N+](=O)[O-])cc1 | -1.55 | 
Cc1cc2[nH]ncc2cc1NC(=S)NC(=O)c1ccccc1 | 0.868 | 
CN(C)CCNC(=O)/C(=C/c1cccc([N+](=O)[O-])c1)NC(=O)c1ccccc1 | -6.18 | 
COc1cc2c(cc1OC)C(Nc1ccc(S(N)(=O)=O)cc1)=NC(C)(C)C2 | 5.29 | 
CC(=O)c1cccc(NC(=O)c2nc(-c3ccccc3)n(-c3cccc(C)c3)n2)c1 | -26.5 | 
COc1cc(OC)c(NC(=O)c2c3c(nn2C)-c2ccccc2SC3)cc1Cl | -6.8 | 
O=C(Cn1ncc2c3ccccc3n(Cc3ccccc3)c2c1=O)NCc1ccccn1 | 20.3 | 

Compound | max response, negative = inhibition [%] | Potency
CCOC(=O)c1ccc(NC(=O)CCn2c(=O)oc3ccccc32)cc1 | -3.92 | 
CC1CCc2noc(NC(=O)c3ccc([N+](=O)[O-])cc3)c2C1 (stereo not given) | 3.94 | 
O=c1cc(CO)oc(CN2CCC(Cc3ccccc3)CC2)c1O | -8.62 | 
Cc1ccc2nc(S(=O)(=O)O)[nH]c2c1 | -1.87 | 
Cc1cc(C)cc(NC(=O)CCCc2nc(-c3ccccc3Cl)no2)c1 | -8.67 | 
CC(Sc1nc2ccccc2c(=O)n1Cc1ccco1)C(=O)c1ccccc1 (stereo not given) | -8.72 | 
Cc1ccc(CNC(=O)Cn2c(=O)ccc3cc(S(=O)(=O)N4CCCC4)ccc32)cc1 | -9.4 | 
COc1ccc(-c2cc(NCc3ccc(F)cc3)n3cnnc3n2)cc1 | 6.65 | 
Brc1ccc(-c2csc(N/N=C/c3ccc4c(c3)OCO4)n2)cc1 |  | 10 µM (active)
CC(NC(=O)C(=O)NN=C1CCC(C(C)(C)C)CC1)c1ccccc1 (stereo not given) | 14.7 | 
O=C(c1ccccc1F)N1CCC(c2nc3c(nnn3Cc3cccc(F)c3)c(=O)[nH]2)CC1 | -6.41 | 
Cc1ccc(C(=O)Nc2nnc(-c3ccncc3)s2)o1 | -16.9 | 
CC(=O)c1ccc2c(ccc3ccccc32)c1 | 6.49 | 
CCOC(=O)c1ccccc1NC(=O)CCc1c(C)nc2c(c1C)c(=O)n(C)c(=O)n2C | -1.55 | 
COc1ccc(-n2ccnc(NCCc3ccc(Cl)cc3)c2=O)cc1OC | 16.8 | 
O=C(Cn1c(=O)n(-c2ccc(F)cc2)c(=O)c2sc3ccccc3c21)NC1CCCC1 | -5.91 | 
COc1cc(OC)c2c(-c3cccc(-c4cccc(N)c4)c3)cc(=O)oc2c1 |  | 11.2 µM (active)
Cc1nn(Cc2ccc(F)cc2)c(C)c1NC(=O)c1cc(CC(C)C)on1 | 2.49 | 
COc1ccccc1N1CCN(C(CNC(=O)C(=O)NCc2ccc(C)cc2)c2cccnc2)CC1 (stereo not given) | 1.39 | 
CC(C)CNS(=O)(=O)c1ccc(OCC(=O)Nc2ccc3c(c2)OCO3)c(Cl)c1 | -2.91 | 
CC1(c2cccc([N+](=O)[O-])c2)CC(C)(C)N(C(=O)c2ccccc2)c2ccccc21 (stereo not given) | -29.1 | 
CCOc1ccc(N(CC)S(=O)(=O)N2CCCC(C(=O)NCc3ccc(SC)cc3)C2)cc1 (stereo not given) | 16 | 
CCCCOc1ccc(NC(=O)c2cc3c(n(-c4ccc(Cl)cc4)c2=O)CCCC3=O)cc1 | 7.21 | 

Compound | max response, negative = inhibition [%] | Potency
CCOC(=O)c1cn(CC(=O)Nc2ccc(C(C)C)cc2)nn1 | 3.14 | 
COc1ccccc1NC(=O)CCC(=O)N1CC(C)Oc2ccc(C)cc21 (stereo not given) | -1.12 | 
Cc1c(Cl)cccc1NC(=O)C1CCCN(C(=O)c2cnn(-c3ccccc3)c2-n2cccc2)C1 (stereo not given) | 17.7 | 
Cc1ccc(C(=O)Nc2nc(-c3ccccc3)ns2)cc1 | 5.68 | 
O=C(NC(=S)Nc1cc(C(F)(F)F)ccc1N1CCOCC1)c1ccc(-c2cccc(Cl)c2)o1 |  | 10 µM (active)
Cc1ccc(CCNC(=O)C2CCN(c3nnc(-n4cccc4CNc4ccc(C)cc4)s3)CC2)cc1 | -8.42 | 
CCOc1ccc(NC(=O)Cn2c(C)ccc(C#N)c2=O)cc1 | -12.5 | 
O=C(CN1CCN(c2ccc(Cl)cc2)CC1)N1CCCC1 | -5.28 | 
Cc1ccccc1-c1nc(SCC(=O)N(C)c2ccccc2)c2c(=O)n(C)c(=O)n(C)c2n1 | 8.08 | 
O=C(NCCOc1ccccc1)c1ccccc1 | -3.94 | 
CC(C)c1ccc(NC(=O)Cn2nnc(C(=O)NCCc3ccccc3)c2N)cc1 |  | 3.16 µM (active)
CSc1nc(-c2ccccc2Cl)nc2c1Cc1c(CO)cnc(C)c1O2 | -8.02 | 
Cc1ccc(S(=O)(=O)N2CCC(C(=O)Nc3cc(C)ccc3C)CC2)cc1 | 10.8 | 
Cc1ccc(-c2nn(CCC(=O)Nc3ccc(Cl)c(Cl)c3)c(=O)c3ccccc23)cc1 | -2.75 | 
N#CC1=C(SCc2ccccc2)NC(=O)C(C#N)C12CCCC2 (stereo not given) | -1.74 | 
Cc1nn(CC(=O)O)c(=O)c2cc3cc(F)ccc3n12 | -12.5 | 
CCOC(=O)c1csc(NC(=O)Nc2cccc(OC)c2)n1 | 8.19 | 
O=C(CSc1nccn1C1CCCC1)Nc1cc(C(F)(F)F)ccc1Cl | 9.92 | 
C=CCN(CC=C)S(=O)(=O)c1ccc(C(=O)Nc2nc3c(s2)CCc2ccccc2-3)cc1 |  | 10 µM (active)
CCc1nnc(NC(=O)CSc2nc3c(c(=O)n2-c2ccccc2OC)SCC3)s1 |  | 12.6 µM (active)
O=C(CN(c1ccc2c(c1)OCCO2)S(=O)(=O)c1ccccc1)Nc1ccc2c(c1)OCO2 |  | 12.6 µM (active)
COc1cc2c(cc1OC)C(C(C)C)=NC(C)(C)C2 |  | 20 µM (active)
Cc1ccc(N2CCN(C(=O)CCc3c(C)nc4c(c3C)c(=O)n(C)c(=O)n4C)CC2)c(C)c1 | 6.51 | 

Compound | max response, negative = inhibition [%] | Potency
COc1ccc(-c2nnc(SC(=O)N3c4ccccc4Sc4ccccc43)o2)cc1 |  | 31.6 µM (active)
CCOc1ccc2nc(Cl)c(C3CC(c4ccccc4)=NN3C(=O)c3cccs3)cc2c1 (stereo not given) |  | 7.94 µM (active)
Cc1cc(C)cc(NC(=O)Cn2nc(N3CCN(c4ccccc4)CC3)ccc2=O)c1 | -3.11 | 
COc1cccc(C(=O)Nc2ccc3oc(-c4ccc5ccccc5c4)nc3c2)c1 |  | 12.6 µM (active)
O=C(c1ccc2c(c1)N(Cc1ccc(Cl)cc1)C(=O)c1ccccc1S2(=O)=O)N1CCCCC1 | 0.0442 | 
CCOc1ccc(CNC(=O)CCC(=O)N2CCSc3ccccc32)cc1 | 1.55 | 
Cc1cccc(OCCCC(=O)Nc2sc3c(c2C(N)=O)CCC(C)C3)c1 (stereo not given) | 14.1 | 
O=C(COC(=O)/C(=C/c1cccs1)c1cccs1)NCc1ccccc1Cl | 3.79 | 
CC(C)(C)OC(=O)N1CCC(c2c(C(=O)NCCc3ccsc3)cnn2-c2ccc(F)cc2F)CC1 | -13.2 | 
Cc1ccc(Cc2cnc(NC(=O)/C(C#N)=C/c3ccc(-c4cccc([N+](=O)[O-])c4)o3)s2)cc1 |  | 3.16 µM (active)
Cc1cccc(NC(=O)/C(=C\c2ccco2)NC(=O)c2ccccc2)c1 | 4.33 | 
Cc1ccc(-c2c3c(=O)n(C)c(=O)n(C)c3cn2-n2cnnc2)cc1 |  | 12.6 µM (active)
O=C(Nc1nnc(S(=O)(=O)N2CCCCCC2)s1)c1cccc(Br)c1 | 6.01 | 
CCOc1ccccc1C1CC(c2cccc(NS(C)(=O)=O)c2)=NN1C(=O)c1ccccc1 (stereo not given) | 4.98 | 
CCC(C)(C)n1nnnc1C(c1ccccc1OC)N1CCSCC1 (stereo not given) | 1.47 | 
CCOc1ccc(/C=N/NC(N)=S)cc1 | -8.04 | 
CN(C)c1ccc(-n2cccc2/C=C2/SC(=Nc3ccc(F)cc3)NC2=O)cc1 |  | 10 µM (active)
Cc1cccc(CSc2nc3ccncc3n2Cc2ccc(C(=O)O)cc2)c1 | -13.3 | 
CCCc1cc(=O)[nH]c(SCC(=O)OCc2ccccc2)n1 | -0.512 | 
COc1ccc(S(=O)(=O)N(C)CC(=O)Nc2ccc3c(c2)OCCO3)cc1OC | -3.41 | 
Cc1ccccc1-c1nc(CS(=O)(=O)CC(=O)Nc2cc(Cl)cc(Cl)c2)c(C)o1 | -28.1 | 
